Anthrax LF prot: inhibitors of Bacillus anthracis lethal factor protease; P15917; AID 588501; 0.12% of 360,000 active; multiplex microsphere protease cleavage assay, LF; inhibition, % at 10 µM
BoNT-F LC inh: blocks Botulinum neurotoxin F light chain protease | inhibition, % at 10 µM | Multiplex microsphere protease cleavage assay, flow cytometry | AID 588497 | 0.22% of 360,000 active; in the data active = inhibition above about 35%, passing the limit was not always enough; inconclusive = no clear call, values can overlap the other calls
MazEF act: MazEF (E. coli) toxin RNase activation | activation, % at 20 µM | P0AE70 | FAM/BHQ RNA-DNA oligo cleavage fluorescence, 5 h | 0.32% of 350,000 active; in the data active = activation above about 50%
Target sequence (P0AE70 whole entry, looked up): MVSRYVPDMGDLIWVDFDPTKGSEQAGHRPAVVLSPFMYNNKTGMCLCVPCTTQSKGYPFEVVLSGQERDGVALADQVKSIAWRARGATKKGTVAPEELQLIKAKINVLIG
Bead autofluor: compound fluorescence in toxin protease inhibitor counterscreen; compound autofluorescence counterscreen, microsphere flow cytometry; stronger effect = higher value; fluorescence intensity (test concentration not listed); 3.1% of 360,000 active; in the data active = fluorescence intensity above about 16000; inconclusive = no clear call, values can overlap the other calls
BoNT A protease: inhibitors of Botulinum neurotoxin A light chain protease; multiplex microsphere protease substrate cleavage, flow cytometry; inhibition, % at 10 µM; AID 588499; 0.17% of 360,000 active
Of the large screens only hits and unclear results are named; the others gave an inactive call; ! = a repeat was not active. Rows were chosen to be rich in hits. Some 3.6% of all compounds tested hit in one or more screens of this group. Cut-off read from the data, not from the text of the source, unless noted: active = inhibition above about 30%; inconclusive = no clear call, values can overlap the other calls; inactive = below that.

CCCCc1nnc(NC(=O)C(C)Sc2nc(N)cc(=O)[nH]2)s1 (configuration not stated)	Bead autofluor 21210
COc1ccc(CC(=O)OCC(=O)NC(=O)NC(C)C)cc1	Bead autofluor 23854
CN1CCC(NC(=O)c2cc(-c3cccc(Br)c3)nc3ccccc23)CC1	none
Cc1c([N+](=O)[O-])cc(C(=O)Oc2ccc(Br)cc2C(=S)N2CCCCC2)cc1[N+](=O)[O-]	Bead autofluor 22033, BoNT A protease inconclusive
CCOC(=O)C1CN(C(=O)OCC)CC1=NNC(N)=O (configuration not stated)	none
CS(=O)(=O)N1CCN(C(=O)c2c(F)cccc2F)CC1	Bead autofluor 23941
CC(C)NC(=O)COc1ccc(S(=O)(=O)N2CCCC2)cc1	none
C=CCNC(=O)c1cc(-c2ccc(Br)cc2)on1	Bead autofluor 22477
O=C(/C=C/c1cc([N+](=O)[O-])ccc1OC(F)F)NCc1ccc(Cl)cc1	none
Cc1ccc(N2CC(NC(=O)C3CC3)CC2=O)cc1 (configuration not stated)	Bead autofluor inconclusive
CCOC(=O)c1cc(NC(=O)c2ccoc2C)cc(C(=O)OCC)c1	Bead autofluor 23038, BoNT A protease inconclusive
COc1cc(CNCCO)ccc1OCC(=O)Nc1ccc(Br)cc1	Bead autofluor 22933
COC(=O)/C(=C1/Oc2cc(C)oc(=O)c2S1)C(F)(F)F	Bead autofluor 21329, BoNT A protease inconclusive
CCc1cccc2c(C(=O)COC(=O)[C@@H]3CC(O)CN3S(=O)(=O)c3ccccc3[N+](=O)[O-])c[nH]c12 (some centres not stated)	none
COc1ccc(N(CC(=O)Nc2cccc(C)c2C)S(=O)(=O)c2c(C)n[nH]c2C)cc1	Bead autofluor 20057, BoNT A protease inconclusive
CCOc1ccc(C2C(C#N)=C(N)SC(N)=C2C#N)cc1OCC	none
CC1=C(C(N)=O)C(c2ccc(Cl)cc2Cl)n2ncnc2N1 (configuration not stated)	Bead autofluor 21777
Cc1ccc(C(=O)/C=C\C(=O)c2ccc(C)cc2)cc1	none
CC(=O)Nc1ccc(S(=O)(=O)N2CCOCC2)cc1	Bead autofluor 21279
COc1cc2c(cc1OC)CN(C(=O)CSc1ccccc1C)CC2	none
COc1ccc(C(=O)Nn2cnnc2)c(OC)c1	Bead autofluor 21828
Cc1cc(S(=O)(=O)N2CCCCC2)c(C)s1	none
Cc1ccc(-c2nnc3ccc(SCC(=O)Nc4cc(C)on4)nn23)cc1	Bead autofluor 20468
CCOC(=O)Cc1csc(NC(=O)c2ccoc2C)n1	Bead autofluor 23823
O=C(O)CSc1ncccc1C(=O)O	none
COc1cccc(C2Nc3ccccc3NC3=C2C(=O)CC(C)(C)C3)c1OC (configuration not stated)	BoNT-F LC inh inconclusive
Cc1nc(N2CCOCC2)c(C#N)c2c1COC(C)(C)C2	Bead autofluor 20542
Cc1ccc(N=Nc2c(O)n(CN3CCOCC3)c3ccccc23)cc1	MazEF act 57
N#Cc1ccc(OCC(=O)Nc2cc(S(=O)(=O)N3CCOCC3)ccc2N2CCCC2)cc1	none (no result: Anthrax LF prot, BoNT-F LC inh, Bead autofluor, BoNT A protease)
N#Cc1ccc(CN2CCN(C(=O)c3cc(C4CC4)nn3-c3ccccc3)CC2)cc1	none
OC(c1cccc(Cl)c1)c1ncc(-c2ccccc2Cl)[nH]1 (configuration not stated)	none (no result: MazEF act)
COc1ccc(S(=O)(=O)Oc2ccc3c(c2)O/C(=C\c2cccnc2)C3=O)cc1	Bead autofluor 23126, BoNT A protease inconclusive
CC1(C(=O)Nc2nnc(SCc3ccccc3)s2)Cc2ccccc2C(=O)O1 (configuration not stated)	Bead autofluor 22013
CC(NC(=O)c1ccccc1)c1ccc(Br)cc1 (configuration not stated)	none
COc1ccc(-c2nnn(CCc3nn[nH]n3)n2)cc1OC	Bead autofluor 21931
CNC(=S)N1N=C(c2ccc(C)cc2)CC1c1ccc(Br)cc1 (configuration not stated)	Bead autofluor 23443
C/C(=C1\SC(N2CCOCC2)=NC1=O)c1ccccc1	none
CN(N=Nc1ccc([N+](=O)[O-])cc1)c1ccccc1	MazEF act active
COc1ccc(CCNCc2ccccn2)cc1OC	Bead autofluor 16567
O=C1c2ccccc2C(=O)N1c1ccc(S(=O)(=O)N2CCCCC2)cc1	BoNT-F LC inh inconclusive
COc1ccc(N2CCN(C(=O)c3ccc(COc4ccc([N+](=O)[O-])cc4)o3)CC2)cc1	none
COC(=O)CCS(=O)(=O)c1nc(-c2ccccc2)cc(C(F)(F)F)n1	Bead autofluor 21982
Cc1sc(NC(=O)C2CCCCC2C(=O)O)c(C(N)=O)c1C (configuration not stated)	Bead autofluor 23098
Cc1ccc(C(=O)Nc2ccc(Br)cc2)cc1S(=O)(=O)Nc1ccccn1	MazEF act 125
CC(C)(C)OC(=O)N1CCCC(C(=O)Nc2cccc(C(=O)N3CCCCC3)c2)C1 (configuration not stated)	none
CN(C)c1cccc(NC(=O)c2cccc3c(-c4ccc(F)c(F)c4)coc23)c1	none (no result: MazEF act)
O=C(c1cc(C2CC2)on1)N1CCCC(N2CCN(c3ccc(F)cc3)CC2)C1 (configuration not stated)	none
Cc1ccc(NC(=O)CC2(CC(=O)O)CCCC2)cc1	none
Cc1ccccc1OCCC(=O)OCC(=O)NCCNC(=O)COC(=O)CCOc1ccccc1C	none
Cc1ccc(CCNC(=O)CC(C)CC2=NS(=O)(=O)c3ccccc3N2)cc1 (configuration not stated)	none
CSCC[C@H](NC(=O)OC(C)(C)C)C(=O)N1CCC(C(=O)N[C@@H](C)C(=O)O)CC1	Bead autofluor 20586, BoNT A protease inconclusive
CCOC(=O)CSC1=NC(=O)/C(=C\c2ccc(OC(C)=O)cc2)S1	MazEF act 65
CCOC(=O)C1(CCOC)CCN(C/C=C/c2ccccc2OC)CC1	BoNT-F LC inh inconclusive
CCCCCCOc1ccc(C(=O)O)cc1	none
Cc1ccc(N2CC(C(=O)NC3CCCCCC3)CC2=O)cc1 (configuration not stated)	none
COc1ccc(C(=O)Nc2cc(C)on2)c(OC)c1	Bead autofluor inconclusive
CCN(c1ccc(OC)cc1)S(=O)(=O)c1ccc2c(c1)CC(C)N2C(=O)C1CC1 (configuration not stated)	none
O=c1c2oc3ccccc3c2ncn1Cc1ccccc1Cl	none
N#CCCN(CCC#N)C(=O)c1ccc2c(c1)OCO2	Bead autofluor 20717
CCN1C(=O)[C@H]2[C@@H](c3ccc(-c4cc(C(C)=O)cs4)cc3)N3CCC[C@@]3(C(=O)OC)[C@H]2C1=O	none
O=C(COC(=O)/C=C/c1ccccc1)NC(=O)NCc1ccccc1	none
Cc1ccc(Cn2ccc(NC(=O)c3cc(-c4ccco4)on3)n2)cc1	Bead autofluor 21800
COCCNC(=O)CSc1nc2nc(C)cc(C)n2n1	Bead autofluor 22346
CCn1c(CNC(=O)c2cccs2)nnc1SCC(=O)NCCc1ccccc1	Bead autofluor 24231, BoNT A protease inconclusive
CN(C)c1ccc(C(=O)/C=C/c2cccnc2)cc1	none

Bioassay records deposited in PubChem BioAssay by several laboratories.
